Experimental data taken from PubChem BioAssay.
Calls of active or inactive are those of the source. Unless noted, how the calls were made is not given here.

Legend:
[1] = tested on: Wnt5a (protein binding on small-molecule microarray); experiment: Wnt5a binders on small-molecule microarray, primary screen, biophysical, 635/667 nm fluorescence (AID 1142); conditions: 635 nm fluorescence, higher = more signal;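 further: fluorescence read at 667 nm with signal to noise per printed feature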
[2] = cell viability in Huh7 cells, primary screen, cytotoxicity control for HCV replication inhibitor project, CellTiter-Glo luminescence, basal, 48 h (AID 1143); conditions: Huh7 HCV replicon, higher = more signal, called active from +8 up or from −8 down;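 further: Huh7 hepatoma cells carrying a hepatitis C replication reporter with no stimulus; test concentration not given here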
[3] = P. aeruginosa biofilm formation inhibitors, primary screen, PAO1 strain, BacTiter-Glo luminescence, LB-PBS (AID 1144); conditions: 12 h, higher = more signal
[4] = CREB reporter modulators without forskolin, primary screen, cell-based, PC12, CRE-LacZ reporter, unstimulated (AID 1145); conditions: no forskolin, luminescence, 4.5 h, higher = more signal, called active from +8 up or from −8 down
[5] = CREB reporter modulators under forskolin, primary screen, cell-based, PC12, CRE-LacZ reporter, forskolin-stimulated (AID 1146); conditions: luminescence, 4.5 h, higher = more signal, called active from +8 up or from −8 down;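 further: PC12 cells with 6xCRE LacZ reporter stimulated by forskolin 10 µM; beta-galactosidase reporter signal reflecting CREB driven transcription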
[6] = target: Streptavidin (Streptomyces avidinii) (UniProt P22629); experiment: streptavidin binders on small-molecule microarray, primary screen, artefact control for SMM compound annotation, biophysical, 635/667 nm fluorescence (AID 1147); conditions: streptavidin binding, higher = more signal;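 further: signal reflects streptavidin binding to arrayed compounds as a control protein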
Streptavidin (Streptomyces avidinii), sequence (P22629 whole entry, looked up): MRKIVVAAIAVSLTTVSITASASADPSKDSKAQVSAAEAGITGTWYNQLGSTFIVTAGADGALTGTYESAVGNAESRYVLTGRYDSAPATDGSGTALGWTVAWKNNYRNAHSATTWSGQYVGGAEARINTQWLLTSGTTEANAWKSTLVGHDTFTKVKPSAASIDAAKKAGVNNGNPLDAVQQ

[7] = small-molecule binders of probe aInhba, primary screen, biochemical, small-molecule microarray, 635/667 nm fluorescence (AID 1148); conditions: higher = more signal;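 further: score merges 667nm spot fluorescence with signal-to-noise for antibody binding to printed compounds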
Torsin-1A (Homo sapiens) [8] = target: Torsin-1A (Homo sapiens) (UniProt O14656); experiment: torsin A binders from cell lysate, primary screen, small-molecule microarray, wild-type, 635/667 nm (AID 1149); conditions: COS7 hTOR1A-WT lysate, 635 nm fluorescence, higher = more signal
Torsin-1A (Homo sapiens), sequence (O14656 whole entry, looked up): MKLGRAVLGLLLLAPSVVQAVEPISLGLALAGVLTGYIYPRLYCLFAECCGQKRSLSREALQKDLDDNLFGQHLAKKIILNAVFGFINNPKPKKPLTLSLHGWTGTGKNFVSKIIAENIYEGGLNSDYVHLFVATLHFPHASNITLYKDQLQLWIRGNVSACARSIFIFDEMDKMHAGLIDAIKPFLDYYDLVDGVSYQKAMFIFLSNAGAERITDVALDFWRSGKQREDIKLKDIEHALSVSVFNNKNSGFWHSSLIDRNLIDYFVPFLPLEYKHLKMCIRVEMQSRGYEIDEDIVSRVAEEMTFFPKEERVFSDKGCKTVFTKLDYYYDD

Torsin-1A (Homo sapiens) [9] = target: Torsin-1A (Homo sapiens) (UniProt O14656); experiment: small-molecule binders of mutant TOR1A in lysate, primary screen, cell lysate, small-molecule microarray, COS7 lysate, 635/667 nm fluorescence (AID 1150); conditions: COS7 hTOR1A mutant lysate, 635 nm fluorescence, higher = more signal;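 further: score pools 667 nm emission and signal to noise measuring lysate protein binding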
[10] = tested on: Sonic hedgehog protein (Shh); experiment: small-molecule binders of Shh protein, primary screen, biochemical, small-molecule microarray, 635/667 nm fluorescence (AID 1151); conditions: small-molecule microarray binding, 635 nm fluorescence; higher = more signal;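 further: Shh protein binding to compounds spotted on small-molecule microarray slides; score combines spot fluorescence intensity with signal-to-noise across triplicate slides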
[11] = E. coli DRC41 culture turbidity changes, primary screen, E. coli filamentation inducer project, strain DRC41, OD650, 48 h (AID 1152);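 further: E. coli MC1000 strain DRC41 lacking acrAB efflux pump and sulA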; conditions: E. coli DRC41 (acrAB sulA), higher = more signal, called active from +8 up or from −8 down
[12] = small-molecule binders of probe aLefty1, primary screen, biochemical, small-molecule microarray, 635/667 nm fluorescence (AID 1153); conditions: higher = more signal;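 further: score merges spot fluorescence with signal-to-noise ratio from the scanned slide images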
[13] = PSAC antagonists in infected red cells, primary screen, cell-based, P. falciparum Indochina, OD700, 1 h (AID 1154); conditions: P. falciparum Indochina infected RBC osmotic lysis, higher = more signal, called active from +8 up or from −8 down
[14] = PSAC antagonists in infected red cells, primary screen, cell-based, P. falciparum Indochina, OD700, 2 h (AID 1155);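 further: lysis reports solute entry through the parasite surface anion channel PSAC; channel blockers reduce lysis of infected cells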; conditions: P. falciparum Indochina infected erythrocytes, osmotic lysis OD700; higher = more signal, called active from +8 up or from −8 down
[15] = osmotic lysis modulators in infected erythrocytes, primary screen, PSAC antagonist project, cell-based, P. falciparum Indochina, OD700, 3 h (AID 1156); conditions: higher = more signal, called active from +8 up or from −8 down
[16] = PSAC antagonists in infected red cells, primary screen, cell-based, P. falciparum Indochina, OD700, 18 h (AID 1157); conditions: P. falciparum Indochina infected erythrocytes, osmotic lysis OD700, 18 h; higher = more signal, called active from +8 up or from −8 down
[17] = modulators of S6 phosphorylation in cells, primary screen, cell-based, A549, cytoblot, luminescence, serum-stimulated (AID 1158); conditions: A549 phospho-S6 cytoblot, 5 h, higher = more signal;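 further: serum-stimulated A549 lung adenocarcinoma cells; signal is phosphorylated S6 detected by cytoblot immunostaining with HRP secondary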
[18] = target: NADPH oxidase 2 (Homo sapiens) (UniProt P04839); experiment: NOX2-dependent H2O2 signal modulators, primary screen, NOX inhibitor project, cell-based, HEK293-NOX2, PMA-stimulated, Amplex Red fluorescence (AID 1159); conditions: 45 min, higher = more signal, called active from +8 up or from −8 down; further: test concentration not given here
NADPH oxidase 2 (Homo sapiens), sequence (P04839 whole entry, looked up): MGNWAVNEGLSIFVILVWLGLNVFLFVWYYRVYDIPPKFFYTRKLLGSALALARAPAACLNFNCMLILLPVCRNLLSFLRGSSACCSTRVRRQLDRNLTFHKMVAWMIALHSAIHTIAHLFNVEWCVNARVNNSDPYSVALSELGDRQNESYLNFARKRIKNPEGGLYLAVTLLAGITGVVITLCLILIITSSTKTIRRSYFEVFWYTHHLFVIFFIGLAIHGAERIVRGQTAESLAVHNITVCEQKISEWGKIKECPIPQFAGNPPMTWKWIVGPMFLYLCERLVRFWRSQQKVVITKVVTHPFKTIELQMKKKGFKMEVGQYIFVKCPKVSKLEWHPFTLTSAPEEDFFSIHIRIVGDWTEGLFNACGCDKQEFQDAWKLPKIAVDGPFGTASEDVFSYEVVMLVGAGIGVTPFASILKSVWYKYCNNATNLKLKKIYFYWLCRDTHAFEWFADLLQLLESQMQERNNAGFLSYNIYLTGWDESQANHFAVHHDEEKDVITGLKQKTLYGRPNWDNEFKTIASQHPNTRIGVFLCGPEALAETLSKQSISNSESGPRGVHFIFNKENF

[19] = target: NADPH oxidase 4 (Homo sapiens) (UniProt Q9NPH5); experiment: NOX4-dependent H2O2 signal modulators, primary screen, NOX inhibitor project, cell-based, HEK293-NOX4, tetracycline-induced, Amplex Red fluorescence (AID 1160); conditions: 45 min, higher = more signal, called active from +8 up or from −8 down
NADPH oxidase 4 (Homo sapiens), sequence (Q9NPH5 whole entry, looked up): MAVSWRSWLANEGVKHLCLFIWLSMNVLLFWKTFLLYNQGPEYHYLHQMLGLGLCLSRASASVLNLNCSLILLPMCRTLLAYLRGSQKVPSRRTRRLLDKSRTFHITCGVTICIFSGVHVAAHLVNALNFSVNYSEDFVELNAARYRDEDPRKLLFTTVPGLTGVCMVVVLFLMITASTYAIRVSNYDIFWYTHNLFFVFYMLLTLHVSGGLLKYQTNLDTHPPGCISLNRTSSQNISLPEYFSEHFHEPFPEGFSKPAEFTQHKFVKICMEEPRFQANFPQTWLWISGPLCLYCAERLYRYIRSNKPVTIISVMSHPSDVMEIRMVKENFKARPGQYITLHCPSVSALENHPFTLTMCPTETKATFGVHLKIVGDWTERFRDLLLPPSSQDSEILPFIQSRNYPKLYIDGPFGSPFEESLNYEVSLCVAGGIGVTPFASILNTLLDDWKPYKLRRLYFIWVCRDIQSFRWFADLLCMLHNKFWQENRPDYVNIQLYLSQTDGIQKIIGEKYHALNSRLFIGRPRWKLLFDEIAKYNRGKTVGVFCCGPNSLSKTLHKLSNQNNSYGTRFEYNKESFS

[20] = target: NADPH oxidase 5 (Homo sapiens) (UniProt Q96PH1); experiment: NOX5-dependent H2O2 signal modulators, primary screen, NOX inhibitor project, cell-based, HEK293-NOX5, Amplex Red fluorescence (AID 1161); conditions: HEK293-NOX5, ionomycin, 45 min, higher = more signal
NADPH oxidase 5 (Homo sapiens), sequence (Q96PH1 whole entry, looked up): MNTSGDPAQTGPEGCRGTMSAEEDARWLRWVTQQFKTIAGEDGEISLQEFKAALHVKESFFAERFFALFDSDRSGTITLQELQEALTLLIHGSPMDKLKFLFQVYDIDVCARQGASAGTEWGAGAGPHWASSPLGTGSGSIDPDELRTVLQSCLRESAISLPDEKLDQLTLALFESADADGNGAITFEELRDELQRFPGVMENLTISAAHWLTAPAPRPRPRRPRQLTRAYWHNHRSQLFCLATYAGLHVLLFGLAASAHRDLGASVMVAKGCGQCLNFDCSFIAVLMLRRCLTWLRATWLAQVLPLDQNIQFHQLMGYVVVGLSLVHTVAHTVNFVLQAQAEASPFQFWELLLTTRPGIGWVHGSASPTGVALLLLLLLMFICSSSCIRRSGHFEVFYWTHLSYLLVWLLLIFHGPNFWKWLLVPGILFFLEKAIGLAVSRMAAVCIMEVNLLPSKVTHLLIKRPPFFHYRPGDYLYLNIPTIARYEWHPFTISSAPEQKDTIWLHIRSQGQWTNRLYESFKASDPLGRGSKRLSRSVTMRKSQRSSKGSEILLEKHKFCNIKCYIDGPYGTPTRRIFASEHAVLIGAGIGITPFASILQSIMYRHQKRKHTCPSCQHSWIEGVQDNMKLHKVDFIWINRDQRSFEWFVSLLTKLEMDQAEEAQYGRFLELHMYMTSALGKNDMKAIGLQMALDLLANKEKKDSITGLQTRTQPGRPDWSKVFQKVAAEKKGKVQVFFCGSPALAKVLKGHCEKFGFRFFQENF

| Compound | composite z-score [1] | z-score [2] | z-score [3] | z-score [4] | z-score [5] | composite z-score [6] | composite z-score [7] | composite z-score (Torsin-1A (Homo sapiens) [8]) | composite z-score (Torsin-1A (Homo sapiens) [9]) | composite z-score [10] | z-score [11] | composite z-score [12] | z-score [13] | z-score [14] | z-score [15] | z-score [16] | z-score [17] | z-score [18] | z-score [19] | z-score [20] |
| --- | --- | --- | --- | --- | --- | --- | --- | --- | --- | --- | --- | --- | --- | --- | --- | --- | --- | --- | --- | --- |
| COC(=O)[C@@]1(Cc2ccccc2)[C@H]2c3cc(C(=O)N(C)C)n(Cc4cc(F)c(F)c(F)c4)c3C[C@H]2CN1C(=O)c1ccccc1 | 0.312 | -3.19 (inactive) | 0.301 (inactive) | 0.0109 (inactive) | -0.214 (inactive) | 0.773 | 0.681 | 0.0663 | 0.12 | -0.578 | -1.61 (inactive) | 0.611 | 8.57 (active) | 1.65 (inactive) | 0.893 (inactive) | 1.4 (inactive) | -0.0786 | -0.0214 (inactive) | 1.57 (inactive) | 2.13 |
| Cc1ccc(S[C@]2(C(=O)NCCCN(C)C)CC(=O)N(C(C)C)[C@@H]2c2ccc(CO)cc2I)cc1 | -0.331 | -2.21 (inactive) | -0.985 (inactive) | -0.114 (inactive) | 0.561 (inactive) | -0.199 | -0.0986 | -1.59 | -0.729 | 0.0632 | 0.997 (inactive) | 0.264 | 6.19 (inactive) | -0.185 (inactive) | 1.38 (inactive) | 0.277 (inactive) | -0.265 | 0.347 (inactive) | -0.675 (inactive) | 2.17 |
| CC1CC/C=C\[C@H]2OC34C=CCN(Cn5nnc6ccccc65)C(=O)[C@H]3N(CCCO)C(=O)[C@@H]4C2C(=O)O1 (stereo not given in full) | -0.595 | -0.382 (inactive) | -0.281 (inactive) | -0.212 (inactive) | -0.759 (inactive) | -0.958 | -0.157 | -1.89 | -1.33 | 0.0837 | 1.29 (inactive) | 0.0445 | 0.935 (inactive) | 0.563 (inactive) | -0.264 (inactive) | 0.554 (inactive) | 0.114 | 0.923 (inactive) | -1.82 (inactive) | 1.4 |
| O=c1cccc(-c2cccc3ccccc23)o1 | -0.0859 | -0.779 (inactive) | -0.469 (inactive) | 0.182 (inactive) | 0.092 (inactive) | 0.112 | -0.0471 | 0.272 | -0.0514 | -0.343 | 0.109 (inactive) | 0.106 | 6.68 (inactive) | 1.37 (inactive) | -0.276 (inactive) | 0.832 (inactive) | -0.312 | -0.112 (inactive) | -2.39 (inactive) | -0.0533 |
| CN1C(=O)C2C=CC(C(O)C3=C[C@H]4C[C@@H](C3)C4(C)C)N(Nc3ccc([N+](=O)[O-])cc3[N+](=O)[O-])C2C1=O (stereo not given in full) | 0.325 | -0.119 (inactive) | -0.184 (inactive) | 0.443 (inactive) | -0.946 (inactive) | 1.56 | 0.421 | 0.124 | 0.566 | 0.0842 | -0.794 (inactive) | 0.271 | 3.59 (inactive) | 1.27 (inactive) | 1.06 (inactive) | 1.05 (inactive) | -0.456 | 0.0656 (inactive) | -0.0391 (inactive) | -1.2 |
